From PubChem
VP16 counter = VP16 counterscreen qHTS for inhibitors of ROR gamma transcriptional activity. AID 2546, 2010. Potency, µM (titrated, usually from 53.6 µM), most hits filed as inhibitors. hit rate 3.5% among 310,000. Drosophila S2 Gal4-VP16 UAS-luciferase, luminescence, 20 h;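 note: Gal4-VP16 expression switched on by copper sulfate through the metallothionein promoter; nearly all actives have a fitted effect of over 50% in size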
RORg inh = qHTS for inhibitors of ROR gamma transcriptional activity; Potency, µM (doses to about 53.6 µM), actives largely listed as inhibitors; AID 2551, 2010; hit rate 5.4% among 310,000; Drosophila S2 Gal4-RORgamma UAS-luciferase reporter, 20 h; note: nearly all actives have a fitted effect of over 60% in size
Target sequence (P51450 whole entry, looked up, the tested form may be a part): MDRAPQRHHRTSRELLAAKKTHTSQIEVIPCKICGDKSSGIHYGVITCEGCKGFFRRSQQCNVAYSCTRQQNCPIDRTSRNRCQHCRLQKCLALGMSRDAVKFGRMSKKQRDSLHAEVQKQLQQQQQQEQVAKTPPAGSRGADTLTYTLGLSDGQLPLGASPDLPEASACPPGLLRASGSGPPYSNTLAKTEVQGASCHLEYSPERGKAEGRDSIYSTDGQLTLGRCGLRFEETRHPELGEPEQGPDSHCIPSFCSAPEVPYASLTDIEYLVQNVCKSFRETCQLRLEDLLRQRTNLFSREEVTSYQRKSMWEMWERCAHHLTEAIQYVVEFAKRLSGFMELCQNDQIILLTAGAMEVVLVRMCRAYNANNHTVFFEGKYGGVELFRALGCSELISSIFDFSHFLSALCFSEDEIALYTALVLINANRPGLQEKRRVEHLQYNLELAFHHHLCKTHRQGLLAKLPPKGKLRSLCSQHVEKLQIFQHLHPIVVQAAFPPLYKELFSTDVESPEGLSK
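Luciferase reporter read in Schneider cells carrying Gal4-RORγ (mouse) and UAS-Photinus luciferase; cells given compound 1 h before 700 uM copper sulfate induction, then incubated 20 h at ambient temperature.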
KinaseGlo FLuc = Counterscreen for Luciferase (Kinase-Glo TM) Inhibition | Kinase-Glo luciferase, ATP luminescence, 8 min | Luciferin 4-monooxygenase (Photuris pensylvanica), Q27757 | AID 1379, 2008 | hit rate 0.28% among 200,000 | Potency, µM (highest dose often 38.3 µM), most hits filed as inhibitors; note: nearly all actives have a fitted effect of over 60% in size
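Compounds were added to a substrate mix at pH 7.2 (50 mM imidazole, 10 uM ATP, within the enzyme's linear range), followed by Kinase-Glo detection reagent; luminescence was measured after 8 minutes at ambient temperature.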
Large screens that a line does not name were inactive; ! = not active in a repeat. Compounds with a hit are over-represented: about 6.4% of the library has one in this group of screens. Calls come from the whole dose curve; as a rule, active = well fitted curve in the direction sought with a large enough effect; inconclusive = small, poorly fitted or top-dose-only effect, or another doubt; inactive = no such curve, though single readings can be large; an effect the other way counts as inactive or inconclusive.

CCOC(=O)N1CCN(C(=O)C2CCC(=O)N(Cc3ccc(Cl)cc3)C2)CC1 (stereo not given)	none (no result: KinaseGlo FLuc)
O=c1[nH]c(-c2ccccn2)cc2ccccc12	VP16 counter inconclusive, RORg inh 5µM
CCOc1ccc(C(=O)Nc2ncn[nH]2)cc1	none (no result: KinaseGlo FLuc)
N=c1c2c3c(sc2ncn1Nc1ccccc1)CCC3	RORg inh inconclusive (no result: KinaseGlo FLuc)
Cc1ccc(C(=O)NC(=S)Nc2ccc(N3CCN(C(=O)c4ccco4)CC3)cc2)cc1	VP16 counter 5.6µM, RORg inh 13µM (no result: KinaseGlo FLuc)
CN1C(=O)C2(NC(=O)c3ccccc3N2C)c2ccccc21 (stereo not given)	none (no result: KinaseGlo FLuc)
Cc1ccc(CC(Cc2nc3ccccc3[nH]2)c2nc3ccccc3[nH]2)cc1 (stereo not given)	VP16 counter inconclusive, RORg inh inconclusive
Cc1ccc(C(C)NC(=S)NC2CCCCC2)c(C)c1 (stereo not given)	VP16 counter 3.5µM, RORg inh 3.2µM (no result: KinaseGlo FLuc)
CCOC(=O)c1[nH]c2ccc(OC)cc2c1NC(=S)N1CCN(c2ccc(F)cc2)CC1	none
O=S(=O)(c1ccc(Br)s1)N1CCC(Cc2ccccc2)CC1	RORg inh 12.6µM
CC1CCCN(c2ncnc3c2cnn3-c2ccc(Cl)cc2)C1 (stereo not given)	none (no result: KinaseGlo FLuc)
CC(C)C(NC(=O)c1ccco1)C(=O)OCC(=O)Nc1ccc(C(N)=O)cc1 (stereo not given)	none
CCOc1ccc(NC(=S)NNC(=S)Nc2cccc(C(F)(F)F)c2)cc1	RORg inh inconclusive (no result: KinaseGlo FLuc)
CCOc1cc2c(cc1/C=C1/NC(=O)N(CC(=O)OC)C1=O)OCO2	none
Cc1nc(N)sc1-c1csc(Nc2ncccn2)n1	VP16 counter inconclusive, RORg inh 6.31µM
CCC(C)C(NC(=O)OC(C)(C)C)C(=O)NC1COC2CC(n3cc(C)c(=O)[nH]c3=O)OC12 (stereo not given)	none (no result: KinaseGlo FLuc)
CC1=NN(c2nc(-c3ccc(C)cc3)cs2)C(=O)C1N=Nc1cccc(C)c1 (stereo not given)	VP16 counter inconclusive, RORg inh 7.1µM
COC(=O)CSc1nnc(-c2ccc(OC)cc2OC)o1	RORg inh inconclusive
O=C(COc1cccc2cccnc12)Nc1nccs1	VP16 counter 17.8µM, RORg inh inconclusive
CCc1ccccc1NC(=S)NCC1CCN(c2ccc(OC)cc2)C1 (stereo not given)	VP16 counter 10µM, RORg inh 2.51µM (no result: KinaseGlo FLuc)
OC(CNCC1CCCO1)Cn1c2ccc(Cl)cc2c2cc(Cl)ccc21 (stereo not given)	none
COC(=O)N=Nc1c(O)[nH]c2ccc(Br)cc12	none (no result: KinaseGlo FLuc)
CCCCCC(O)/C=C/C=C\CCCCCCCC(=O)O (stereo not given)	none
Cc1ccc(NC(=S)NCC2CCN(C(C)c3ccccc3)C2)cc1 (stereo not given)	VP16 counter inconclusive, RORg inh inconclusive
Oc1ccc(/C=C/c2cc(O)cc(O)c2)cc1	VP16 counter 14µM!, RORg inh 2µM
Cc1cc(C)n(-c2nc3ccccc3c(=O)n2OCC(N)=O)n1	VP16 counter 20µM, RORg inh 6.31µM
O=C(CNc1ccccc1)N/N=C/c1cn(-c2ccccc2)nc1-c1ccccc1	VP16 counter 1µM
O=C(COc1ccccc1)Nc1nnc(-c2ccc(F)cc2)o1	VP16 counter 6.31µM, RORg inh inconclusive (no result: KinaseGlo FLuc)
Cc1[nH]n(-c2ccccc2)c(=O)c1/C=N/NC(=O)c1cccc([N+](=O)[O-])c1	VP16 counter 2.5µM, RORg inh 1µM
COc1ccc(CCNC(=O)C(=O)N2CCCC2)cc1OC	none
COc1ccc(C2c3c(ncn(Cc4ccco4)c3=N)Oc3ccc4ccccc4c32)cc1 (stereo not given)	VP16 counter 8.91µM, RORg inh 17.8µM
CCOC(=O)Cn1cc(/C=N/NC(=O)CC#N)c2ccccc21	none (no result: KinaseGlo FLuc)
O=C1C[C@H](c2ccc(-c3ccccc3)cc2)N1S(=O)(=O)c1ccccc1[N+](=O)[O-]	none (no result: KinaseGlo FLuc)
O=C(Nc1ccccc1C(=O)O)c1ccccc1	none
COCCNc1nnc(SCC(=O)c2ccc3c(c2)OCO3)s1	none
Cc1cc(O)ccc1Nc1nc(-c2cccnc2)cs1	RORg inh inconclusive (no result: KinaseGlo FLuc)
C=CCOn1c(-n2nc(C)cc2C)nc2ccccc2c1=O	RORg inh inconclusive (no result: KinaseGlo FLuc)
CC(C)N(Cc1cn(C)nc1-c1cccc(Cl)c1)Cc1nccn1C	VP16 counter inconclusive, RORg inh 7.94µM (no result: KinaseGlo FLuc)
Cc1ccc(S(=O)(=O)c2cc3c(=O)n4ccccc4nc3n(Cc3ccco3)c2=N)cc1C	VP16 counter 18µM, RORg inh inconclusive
CN(C)c1ccc(-c2cncnc2-n2ccnc2)cc1	none (no result: KinaseGlo FLuc)
COc1ccc(-c2nc(-c3ccccc3)oc2NC(C)C)cc1	none
O=C(CNC(=O)c1ccncc1)N/N=C/c1cc(Br)ccc1O	none
O=C(N/N=C\c1ccco1)c1cncc(Br)c1	VP16 counter inconclusive, RORg inh inconclusive
CCOc1cc(C2NC(=O)CCC2[N+](=O)[O-])cc(Br)c1OC (stereo not given)	none (no result: KinaseGlo FLuc)
COc1ccc(N=CC2=C(O)c3ccccc3C2=O)c(OC)c1	VP16 counter 4µM, RORg inh 4µM, KinaseGlo FLuc 4.5µM
CC1CN(C(=S)Nc2ccc(SC(F)F)cc2)CC(C)O1 (stereo not given)	RORg inh 11.2µM (no result: KinaseGlo FLuc)
CC(=O)Nc1ccc(NC(=O)c2cc([N+](=O)[O-])cc([N+](=O)[O-])c2)cc1	none (no result: KinaseGlo FLuc)
COc1ccc(OCC(=O)Nc2nccs2)cc1	VP16 counter 7.94µM, RORg inh 3.55µM, KinaseGlo FLuc 10µM
O=C(CC(=O)c1cccc([N+](=O)[O-])c1)Nc1ccccc1Cl	none
CCOc1ccc(CNc2nnnn2C)cc1	none (no result: KinaseGlo FLuc)
O=C(c1ccc2c(c1)OCO2)N1CCc2ccccc2C1	none
O=c1[nH]c(Cl)nc2c1ncn2C1OC(CO)C(O)C1O (stereo not given)	none
CCc1ccc(CNC(=O)C2Cc3cc(S(=O)(=O)N4CCCC4)ccc3N2C(C)=O)cc1 (stereo not given)	none (no result: KinaseGlo FLuc)
CS(=O)(=O)N(CC(=O)N1CCc2ccccc2C1)c1ccc(Cl)cc1F	none (no result: KinaseGlo FLuc)
COc1ccccc1C(=O)NCC(=O)N/N=C/c1cc(Br)ccc1OC(=O)/C=C\c1ccco1	VP16 counter 7.1µM, RORg inh 3.5µM
O=C(NCc1ccc(F)cc1)C1CCN(S(=O)(=O)c2cccc3nonc23)CC1	none (no result: KinaseGlo FLuc)
CCCNc1c(NS(=O)(=O)c2cccs2)c(=O)oc2ccccc12	none (no result: KinaseGlo FLuc)
CCNc1ccc(S(=O)(=O)N(C)C)cc1NCC(=O)Nc1ccc(F)c(Cl)c1	VP16 counter inconclusive, RORg inh inconclusive
Fc1ccc(Sc2nc(-c3ccccc3)nnc2C(F)(F)F)cc1	VP16 counter 7.1µM, RORg inh 5.6µM
Cc1cc(Br)ccc1NC(=O)CNC(=O)CN(C)Cc1nc2ccccc2c(=O)[nH]1	RORg inh 13µM
COc1ccc(-c2n[nH]c(C)c2-c2cnn(-c3ccccc3)c2)c(O)c1C	VP16 counter inconclusive, RORg inh 11.2µM
NNC(=O)CSCc1ccc(Cl)cc1Cl	none
Fc1ccc(-c2nnc(-c3ccc(Cl)cc3)o2)cc1	RORg inh inconclusive
COCCNc1c2c(nc3c(-c4ccccc4)c(C)nn13)CCCC2	RORg inh inconclusive
COc1ccc(N2CCC(CNC(=S)Nc3cccc(OC)c3)C2)cc1 (stereo not given)	VP16 counter 5.62µM, RORg inh 3.16µM
O=C(O)CCN1C(=O)/C(=C\c2ccncc2)SC1=S	none
N=C(N)N1Cc2ccccc2C(O)C1 (stereo not given)	none (no result: KinaseGlo FLuc)
O=[N+]([O-])c1ccc(Nc2nc(N/N=C/c3cccc(F)c3)nc(N3CCCC3)n2)cc1	RORg inh inconclusive
O=C(N/N=C\c1ccc(Br)o1)C1COc2ccccc2O1 (stereo not given)	none
